Molecules are shown by their SMILES. Active and inactive are the calls of the source. How the calls were made is not given here.

A short description of the assay: inhibition of 3D7 malaria parasite growth – strain 3D7 (AID 2306).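 Further: 0% = DMSO wells and 100% = chloroquine plus artemisinin control wells.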 Conditions: P. falciparum 3D7 erythrocytic growth, LDH absorbance, 72 h; at 2 µM; stronger effect = higher value.
For the molecule `Cc1ccccc1C1CCN(C2CCC(NC(=O)/C=C/c3ccc(C(F)(F)F)cc3)CC2)CC1` (stereo not given), the growth inhibition was 95% (active).
Turning to `Cc1ccoc1C(=O)Nc1ccc(-c2cccc(-c3nc4c(C)cccc4[nH]3)c2)cc1`, the growth inhibition is 95% (active).
In the case of `CCCNCc1ccc(-c2ccc(CN(C(=O)c3nn(-c4ccccc4)nc3C)C(C)CN(C)C)cc2)nc1` (stereo not given) it was 95% (active); in that of `O=C(Cn1c(CCc2cccc(F)c2F)nc(=O)c2ccccc21)N(Cc1ccc(-c2ccc(C(F)(F)F)cc2)cc1)C1CCN(C2=NCCS2)CC1`, 81% (active); in that of `COc1cc2nc(NCCc3ccccc3)nc(NCc3nccs3)c2cc1OC`, 99% (active).
As to `COc1ccc(-c2ccc(NC(=O)c3cccc(C#N)c3)cc2)cc1CN1CCN(C)CC1`, the growth inhibition is 100% (active).
Take `O=C(/C=C/c1cccc2c1OCO2)Nc1ccnc2ccncc12`: the growth inhibition is 90% (active).
With `Cc1cc(N2CCN(C)CC2)nc2ccc(NC(=O)Cc3cccc(C(F)(F)F)c3)cc12`, the growth inhibition was 99% (active).
For the molecule `Nc1nc(N)c2c(ccc3nn(Cc4cccnc4)cc32)n1`, the growth inhibition is 96% (active).
To `COc1ccc(-c2ccc(NC(=O)c3cccc(C#N)c3)cc2)cc1CN1CCCC(C(N)=O)C1` (stereo not given) belongs 98% (active); to `Cc1cc2nc(-c3ccc(C(=O)NCc4ccc(Cl)c(Cl)c4)cc3)[nH]c2cc1C`, 96% (active).
Take `O=C(Nc1cccc(Cl)c1Cl)N[C@H]1CCN(CCCCCNC(=O)[C@@H]2C[C@H]2c2ccc(Cl)c(Cl)c2)C1`: the growth inhibition is 87% (active).
Take `O=C(Nc1ccc(CC(=O)N2CCc3cc(Cl)c(N4CCN(C/C=C/c5ccccc5)CC4)cc32)cc1)Nc1cccc([N+](=O)[O-])c1`: the growth inhibition was 95% (active).
`NC1CCCN(Cc2ccc(-c3cccc(-c4nc5ccccc5[nH]4)c3)cc2)C1` (stereo not given): the growth inhibition is 95% (active).
Regarding `O=C(Nc1cccc(Cl)c1N1CCOCC1)C(Cl)(Cl)Cl`, the growth inhibition is 96% (active).
As for `O=S(=O)(c1cccc(F)c1)c1ccc(Nc2ncnc3cc(Br)sc23)cc1Cl`, the growth inhibition was 86% (active).
`CCOC(=O)c1ccc(NC(=O)Nc2ccc(-c3ccc(-c4nc5ccccc5[nH]4)cc3)cc2)cc1`: the growth inhibition was 101% (active).
Take `Cc1[nH]c(C)c(-c2ccc(-c3ccccc3F)nc2)c(=O)c1Br`: the growth inhibition was 97% (active).
In the case of `CCOc1cc(C(=O)NCCCN2CCN(c3cccc(Cl)c3)CC2)ccc1-c1nc2cc(Cl)c(F)cc2[nH]1` it was 96% (active).
Consider `CC(C)CCN1CCC(Oc2ccc(NC(=O)c3ccco3)cc2Cl)CC1`, for which the growth inhibition was 95% (active).
In the case of `Cc1ccc(Nc2ccnc(Nc3ccc(F)c(Cl)c3)n2)cc1O` it was 101% (active); in that of `CCOc1c(CCNCCCCNCCc2ccc3ccccc3c2OCC)ccc2ccccc12`, 94% (active).
On to `CC(=O)Oc1cc(C)ccc1C1CCN(CCCCNC(=O)c2ccc(NC(=O)c3ccc(Cl)cc3)cc2)CC1`, for which the growth inhibition was 100% (active).
`Cc1cc(C)c2[nH]cc(C(=O)O)c(=O)c2c1`: the growth inhibition is 93% (active).
On to `CN1CCC(Oc2ccc(CN3CC[C@H](NC(=O)c4ccc(F)c(F)c4)C3)c3ccccc23)C1` (stereo not given in full), for which the growth inhibition was 91% (active).
Take `CC(C)Nc1cc(C(=O)N[C@@H](Cc2ccccc2)[C@H](O)CNC(C)(C)c2cccc(C(F)(F)F)c2)cc(N2CCCCS2(=O)=O)c1`: the growth inhibition was 98% (active).
With `COc1ccc2c(NN=Cc3ccccn3)ccnc2c1`, the growth inhibition is 102% (active).
As to `O=C(Nc1ccc(-c2csc3nccn23)cc1)c1ccc(Cl)cc1`, the growth inhibition was 100% (active).
In the case of `CCOCCCNc1ncc(-c2ccsc2)c(-c2nc(C)cs2)n1`, the growth inhibition is 89% (active).
For `CCc1c(CCNCCCCCCNCCc2ccccc2)ccc(OC)c1OC`, the growth inhibition is 102% (active).
As for `Nc1nc(N)c2c3c(cnc2n1)CCCC3`, the growth inhibition is 95% (active).
`Cc1nc2ccc([N+](=O)[O-])cc2c(=O)n1OCc1ccccc1`: the growth inhibition is 98% (active).
For `OCC(c1ccccc1)n1c(COc2ccc(Cl)cc2)nc2c(OCCCN3CCCCC3)cccc21` (stereo not given), the growth inhibition was 90% (active).
As for `COc1ccc2nccc([C@@H](O)CN3CCC(NCc4nc5c([N+](=O)[O-])cccc5[nH]4)CC3)c2c1`, the growth inhibition is 101% (active).
In the case of `CCC1(CC)N=C(N)N=C(N)C1c1ccc(Cl)c(Cl)c1` (stereo not given), the growth inhibition was 98% (active).
`COc1c(C2CCN(CCCCNC(=O)c3ccc(-c4ccc(Cl)cc4)cc3)CC2)ccc2c1C(C)(C)CCC2(C)C`: the growth inhibition is 95% (active).
On to `CCOC(=O)c1cccc(NC(=O)Nc2cc(C)nc3ccccc23)c1`, for which the growth inhibition was 100% (active).
With `O=C(Nc1ccc([N+](=O)[O-])cc1)Nc1nc2ccc(Cl)cc2s1`, the growth inhibition is 92% (active).
To `COc1ccccc1N1CCN(Cc2c(NC(C)=O)sc(C)c2C)CC1` belongs 95% (active).
Take `COc1ccc(C=NNc2nc3ccccc3[nH]2)cc1O`: the growth inhibition is 95% (active).

The values are drawn from PubChem BioAssay.
